Screening results deposited in PubChem BioAssay by several laboratories.
In the library only some 2% were active in any assay of this set; here they are far more common.
DAGLB inh: diacylglycerol lipase beta (human) inhibition; AID 504411; HEK293T DAGLB membrane lysate, EnzChek fluorogenic substrate; inhibition, % at 5.17 µM; hit rate 0.059% among 340,000; Q8NCG7; in the data active means inhibition above about 34%;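 further: 0% = enzyme with vehicle and 100% = wells lacking enzyme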
NadD block: blocks S. aureus nicotinate mononucleotide adenylyltransferase. purified NadD enzyme, colorimetric absorbance read-out. inhibition, % at 20 µM. hit rate 0.78% among 360,000. AID 602399; in the data active means inhibition above about 26%
Neddyl block: cullin neddylation inhibition | inhibition, % at 25 µM | TR-FRET cullin neddylation, biochemical | hit rate 0.58% among 360,000 | P61081+Q13564; in the data active means inhibition above about 36%
Target sequence (P61081 whole entry, looked up): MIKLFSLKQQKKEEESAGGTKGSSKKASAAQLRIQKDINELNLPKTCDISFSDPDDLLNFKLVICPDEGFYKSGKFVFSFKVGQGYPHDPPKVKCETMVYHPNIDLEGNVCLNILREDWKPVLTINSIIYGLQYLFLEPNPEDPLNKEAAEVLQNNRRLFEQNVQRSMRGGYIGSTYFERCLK
Target sequence (Q13564 whole entry, looked up): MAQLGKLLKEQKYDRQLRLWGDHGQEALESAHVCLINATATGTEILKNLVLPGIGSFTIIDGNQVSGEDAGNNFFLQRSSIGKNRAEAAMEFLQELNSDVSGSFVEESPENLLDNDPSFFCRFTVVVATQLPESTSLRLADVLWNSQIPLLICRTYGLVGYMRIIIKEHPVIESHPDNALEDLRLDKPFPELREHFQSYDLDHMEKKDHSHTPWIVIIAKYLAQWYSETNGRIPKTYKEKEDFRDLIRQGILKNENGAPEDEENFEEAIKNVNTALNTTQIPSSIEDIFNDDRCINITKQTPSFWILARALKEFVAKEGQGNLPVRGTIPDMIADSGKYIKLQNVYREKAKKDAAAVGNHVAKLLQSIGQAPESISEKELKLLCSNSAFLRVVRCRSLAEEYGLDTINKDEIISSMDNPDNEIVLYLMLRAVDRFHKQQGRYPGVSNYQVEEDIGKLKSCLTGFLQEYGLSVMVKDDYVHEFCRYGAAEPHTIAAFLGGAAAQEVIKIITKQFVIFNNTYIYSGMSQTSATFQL
ARNT-TACC3 inh: ARNT/TACC3 interaction disruption; Q9Y6A5; AlphaScreen His-ARNT PAS-B/GST-TACC3 binding, luminescence; TACC3 fragment carries E629A point mutation; inhibition, % at 9.99 µM; hit rate 0.66% among 390,000; AID 623870;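 active means mean inhibition of replicates at least 50% and at least half of replicates each reaching 50%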;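 further: 0% = complete ARNT plus TACC3 wells and 100% = ARNT alone without TACC3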
HGIII-sPLA2 inh: Blocks human group III sPLA2 activity. QFRET BODIPY PC-A2 liposome hydrolysis, fluorescence. AID 743126. hit rate 0.56% among 370,000. Q9NZ20. inhibition, % at 12.2 µM;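 active means inhibition above mean plus 3 SD of compounds lying within the high and low control bounds, cut at about 19% in these data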;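 further: 0% = median of test compound wells and 100% = no enzyme DMSO wells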
sPLA2 confirm: human GIII-sPLA2 inhibition, confirmation; shares compounds with HGIII-sPLA2 inh; inhibition, % at 12.2 µM; hit rate 34% among 2,000; recombinant hGIII-sPLA2, BODIPY PC-A2 QFRET fluorescence;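 active means mean inhibition across triplicates above the hit cutoff set in the earlier primary screen, cut at about 19% in these data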;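 further: 0% = enzyme with DMSO and 100% = DMSO wells lacking enzyme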
BODIPY interf: 535nm fluorescence interference, HGIII-sPLA2 counter-screen; shares compounds with HGIII-sPLA2 inh; inhibition, % at 12.2 µM; hit rate 8.5% among 2,000; BODIPY FL product fluorescence interference, QFRET;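 active means average inhibition above the solvent-only control mean plus 3 SD, cut at about 6% in these data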;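 further: 0% = DMSO with substrate plus product and 100% = DMSO with substrate alone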
BODIPY interf DR: 535nm optical interference dose response, HGIII-sPLA2 counter-screen. shares compounds with HGIII-sPLA2 inh. BODIPY FL product fluorescence interference, cell-free. IC50, µM. 240 tested, under 10 active;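 active means IC50 at or below 10 µM; inactive means IC50 above 10 µM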
* hit, by the source's call; . = no result given.

SMILES	DAGLB inh	NadD block	Neddyl block	ARNT-TACC3 inh	HGIII-sPLA2 inh	sPLA2 confirm	BODIPY interf	others
c1ccc(-c2cc(-c3ccccc3)[n+](-c3ccccc3)c(-c3ccccc3)c2)cc1	3	5	-4	1	6	.	.
O=C1CC(c2ccccc2)CN1 (stereo not given)	1	-6	1	4	24*	3	-3
CN1[C@@H](CO)[C@@H]2c3ccccc3NC[C@@H]21	.	.	.	2	.	.	.
c1ccc2c3c([nH]c2c1)CNCC3	1	1	3	-2	24*	18	-7
O=C(Cc1ccccn1)N1CCCCN2[C@@H](CO)[C@@H](c3ccc(-c4ccccc4F)cc3)[C@@H]2C1	.	.	.	4	.	.	.
O=C1CN=C(c2ccccc2F)c2cc(Cl)ccc2N1	-1	2	2	-7	19*	-2	-7
COc1ccc(NC(=S)NC(NC(=O)CF)C(Cl)(Cl)Cl)cc1[N+](=O)[O-] (stereo not given)	6	-2	-23	4	19*	18	-3
N#Cc1cccc(-c2ccc([C@@H]3[C@@H](CO)N4CCCCN(C(=O)Cc5cccnc5)C[C@@H]34)cc2)c1	.	.	.	6	.	.	.
Clc1cccc(N2CCNCC2)c1Cl	1	-1	8	-5	25*	9	-12
O=c1[nH]c(=S)n(C2CC2)c(O)c1/C=N/Nc1ccccc1	7	3	-10	2	22*	16	-4
COc1ccccc1N1CCN(Cc2ccc(Cl)cc2Cl)CC1	-14	1	-2	0	21*	11	-9
Cc1c(N=Nc2c(O)n(C)c(=O)n(C)c2=O)c(=O)n(-c2ccccc2)n1C	3	-5	-6	.	19*	1	-4
CCC(=O)N1[C@@H]2Cn3c(ccc(C4=CCCC4)c3=O)[C@H]1[C@@H](C(=O)OC)[C@@H]2CO	.	.	.	0	.	.	.
COC(=O)[C@H]1[C@H](CO)[C@H]2Cn3c(ccc(C4=CCCCC4)c3=O)[C@@H]1N2CC1CCCC1	.	.	.	-7	.	.	.
Cc1cc(C(=O)N=Nc2c(O)n(C)c3ccccc23)c(C)o1	1	-2	-12	-2	23*	1	-2
O=C1NC(=S)NC(=O)C1c1ccccc1	0	2	-2	-5	8	.	.
CC(=NCc1ccco1)c1c(O)n(C)c(=O)n(C)c1=O	-1	3	-4	-3	7	.	.
CN(C)c1ccc(-[n+]2c(-c3ccccc3)cc(-c3ccccc3)cc2-c2ccccc2)cc1	.	0	-41	17	22*	27*	-37
CCc1ccc(/C=C(/C#N)C(N)=S)cc1	5	-1	-11	-5	24*	29*	3	BODIPY interf DR=>122
COc1ccccc1N1CCN(Cc2ccc(F)cc2)CC1	-10	-1	7	.	3	.	.
O=C(Cc1cccnc1)N1CCCCN2[C@@H](CO)[C@H](c3ccc(/C=C/c4ccccc4)cc3)[C@@H]2C1	.	.	.	9	.	.	.
